# Sm TGR inh – qHTS Assay for the Inhibitors of Schistosoma Mansoni Peroxiredoxins; Schistosoma mansoni thioredoxin glutathione reductase (TGR), Q962Y6; purified TGR, DTNB reduction, TNB absorbance 405 nm; Potency, µM (series often up to 114 µM), without a hit: top-dose activity change, negative = inhibition, hits mostly inhibitors; actives 3% (n = 360,000); also: potency is read from the fitted curve at half-maximal effect; % is scaled to controls: 0 for no effect and ±100 for the full control effect; nearly all actives have a fitted effect of over 60% in size
#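 Kinetic colorimetric format: TGR-catalysed, NADPH-driven DTNB reduction monitored via TNB absorbance. Enzyme dispensed at 20 nM; compound exposure 15 min at room temperature before reaction start.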
# HCV inh – qHTS Assay for Inhibitors of Hepatitis C Virus (HCV); Huh7.5.1 HCVcc-Cre infection, luciferase reporter, 44 h; Potency, µM (doses to about 41.8 µM), without a hit: at the top dose activity change, negative = inhibition, actives largely listed as inhibitors; actives 3.4% (n = 340,000); AID 651820, 2012; also: potency is read from the fitted curve at half-maximal effect; % is scaled to controls: 0 for no effect and ±100 for the full control effect
#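 Whole-lifecycle infectious HCVcc-Cre system; cells 1,000/well, compound then virus (~0.5 moi) added 4 h after plating, 44 h culture. Luciferase read 15 sec following 15 min substrate incubation, room temp.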
# FMDV antiviral – High Throughput Screening for Foot and Mouth Disease Virus Antivirals. FMDV antiviral cell-based qHTS. AID 1159524, 2015. actives 1.2% (n = 410,000). Potency, µM (series often up to 57.9 µM), inactives show top-dose activity change, negative = inhibition, most hits filed as inhibitors; calls by dose curve; tested in HEK293T cells; also: read-out not given here; potency is read from the fitted curve at half-maximal effect; % is scaled to controls: 0 for no effect and ±100 for the full control effect; nearly all actives have a fitted effect of over 45% in size
# VACV Venus inh – qHTS for Stage-Specific Inhibitors of Vaccinia Orthopoxvirus: Venus Reporter Primary qHTS. Vaccinia virus Venus reporter expression, fluorescence. actives 0.46% (n = 330,000). Potency, µM (series often up to 36.5 µM), without a hit: at the highest dose activity change, negative = inhibition, hits mostly inhibitors; calls by dose curve; tested in A549 cells; also: potency is read from the fitted curve at half-maximal effect; % is scaled to controls: 0 for no effect and ±100 for the full control effect; nearly all actives have a fitted effect of over 30% in size
# Vaccinia mCherry – qHTS for Stage-Specific Inhibitors of Vaccinia Orthopoxvirus: mCherry Reporter Primary qHTS; Potency, µM (top dose mostly 36.5 µM), for the others: at the top dose activity change, negative = inhibition, hits mostly inhibitors; actives 0.63% (n = 310,000); Vaccinia virus mCherry reporter infection, fluorescence; calls by dose curve; tested in A549 cells; also: potency is read from the fitted curve at half-maximal effect; % is scaled to controls: 0 for no effect and ±100 for the full control effect; nearly all actives have a fitted effect of over 35% in size
# HCMV antiviral – qHTS Assay for inhibitors of the human cytomegalovirus (HCMV); HFF cells, HCMV-luciferase reporter, 72 h; stronger effect = lower value; AID 1259415, 2018; actives 4.5% (n = 410,000); activity change, negative = inhibition, % at 57.5 µM; in the data active = activity change below about -60%; inconclusive = no clear call, values can overlap the other calls; inactive = above about -39%; also: % is scaled to controls: 0 for no effect and ±100 for the full control effect
#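 Two-dose cell screen: HFF monolayers treated with compounds and infected with luciferase-expressing HCMV at 1 PFU/cell, 72 h at 37C, then lysed for luciferase measurement.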
# HCV inh confirm – qHTS Assay for Inhibitors of Hepatitis C Virus (HCV): Confirmation Assay for Cherry-picked Compounds; shares compounds with HCV inh; HCVcc-Cre infectious virus cell assay, luciferase, inhibition; Potency, µM (highest dose often 41.8 µM), inactives show at the highest dose activity, negative = inhibition, hits mostly inhibitors; actives 78% (n = 640); also: potency is read from the fitted curve at half-maximal effect; nearly all actives have a fitted effect of over 80% in size
# HCV cytotox – qHTS Assay for Inhibitors of Hepatitis C Virus (HCV): Cytotoxicity Counterscreen for Cherry-picked Compounds; shares compounds with HCV inh; HCV host cell line cytotoxicity counterscreen; Potency, µM (doses to about 41.8 µM), for the others: top-dose activity change, negative = cytotoxicity, hits mostly inhibitors; actives 22% (n = 640); AID 720576, 2013;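 also: potency is read from the fitted curve at half-maximal effect; 44 h compound exposure; % is scaled to controls: 0 for no effect and ±100 for the full control effect; nearly all actives have a fitted effect of over 55% in size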
# Active calls of the source: *; i = inactive; ? = inconclusive; / = no result given; [ ] = dose if it differs, or a comment. Rows were chosen to be rich in hits. Some 9.3% of all compounds tested hit in one or more screens of this group. Unless noted, calls follow the shape of the dose curve; as a rule, active = well fitted curve in the direction sought with a large enough effect; inconclusive = small, poorly fitted or top-dose-only effect, or another doubt; inactive = no such curve, though single readings can be large; an effect the other way counts as inactive or inconclusive.
SMILES,Sm TGR inh,HCV inh,FMDV antiviral,VACV Venus inh,Vaccinia mCherry,HCMV antiviral,HCV inh confirm,HCV cytotox
Cc1ccccc1-n1c(C)nc2ccccc21,2%,-2%,?,-15%,-23%,3,/,/
CCN(CC)S(=O)(=O)c1ccc(N/N=C(\C)c2ccncc2)nc1,-1%,?,-1%,8%,-9%,13,/,/
Cc1ccc(N=N/C(=C\O)C(=O)c2ccncc2)cc1,-17%,?,?,0%,/,9,/,/
COCCCNc1nnc(Cc2ccccc2)c2ccccc12,0%,-27%,6%,-20%,-6%,-27,/,/
Cc1ccc(C(=O)c2cc([N+](=O)[O-])ccc2N2CCCCC2)c(C)c1,7%,?,?,?,?,-92*,?,-39%
COc1ccc(CNC(=O)c2cccc(-n3cnc4cccnc43)c2C)cc1,-2%,/,-10%,-5%,-11%,0,/,/
Cc1ccc(C)c(CNc2ccc(S(=O)(=O)N3CCCCC3)cc2)c1,-5%,4.5µM*,?,/,/,?,25µM*,31µM*
CC(Nc1cc(N2CCNCC2)ccc1[N+](=O)[O-])c1ccccc1 (stereo not drawn),1%,3.5µM*,-3%,?,14µM*,-18,?,55%
CC(=O)Nc1ccc(Nc2nnc(-c3ccc(C)c(S(N)(=O)=O)c3)c3ccccc23)cc1,6%,1%,28%,-16%,-14%,?,/,/
COc1cc(/C=C/C(=O)O)ccc1OS(=O)(=O)c1ccc(C)cc1,0%,22%,8%,-6%,i,-27,/,/
COc1ccc2c(c1)CCc1c-2nc2ccccc2c1N1CCOCC1,40µM*,4.5µM*,14%,-16%,-13%,22,-21%,-51%
CC1CCN(CCCCOc2ccccc2-c2ccccc2)CC1,1%,?,0%,?,?,?,20µM*,-28%
Oc1ccc(Br)cc1-c1ccn[nH]1,-5%,?,12%,-26%,?,?,-28%,-20%
O=c1oc(C2(O)CCCCC2)cc2ccc(-c3ccc4[nH]ccc4c3)cc12,/,1.1µM*,11%,-25%,0.63µM*,-93*,?,-14%
O=c1c2ccccc2nc2n1CCN2Cc1ccc(Cl)cc1,-3%,?,/,?,-15%,-88*,6.3µM*,?
O=c1[nH]c(C2CCN(S(=O)(=O)c3ccc(F)cc3)CC2)nc2c1nnn2Cc1ccc2c(c1)OCCO2,-3%,-12%,-8%,/,/,-24,/,/
COc1ccccc1-c1cc(NC=O)c2ncc(-c3ccc(S(C)(=O)=O)cc3)n2c1,/,/,-7%,?,?,284,/,/
Cc1onc(-c2c(Cl)cccc2Cl)c1C(=O)Nc1c(C)n(C)n(-c2ccccc2)c1=O,0%,20%,-12%,-4%,-4%,-18,/,/
CCOc1ccccc1NC(=O)NC1CCCc2ccccc21 (stereo not drawn),2%,?,?,/,/,32,7.9µM*,31%
Cc1ccc(C(=O)c2c3ccc(N)cc3nn2CCC(N)=O)cc1,17%,11%[8.37 µM],10%,-10%,i,?,/,/
O=C(/C=C/c1ccco1)Nc1ccc(-c2nc3ccccc3[nH]2)cc1,-18%,2.8µM*,-7%,?,?,?,6.3µM*,?
CN(C)c1ccc(/C=C2/C(=O)NC(=O)N(CCc3ccc(F)cc3)C2=O)cc1,?,9%,-2%,/,/,-3,/,/
COc1ccc(C(=O)NC2CCCc3c2cnn3-c2ccccc2F)cc1OC (stereo not drawn),2%,4.5µM*,?,/,/,?,7µM*,?
COC(=O)[C@H](Cc1ccc(C#Cc2ccccc2)cc1)NC(=O)C[C@H]1CCCN(C(=N)N)C1,/,/,-17%,/,/,/,/,/
Cc1ccc(CN2C(=O)CN(C3CCCCCC3)C(=O)C2c2ccc(F)cc2)cc1 (stereo not drawn),3%,/,-1%,-2%,4%,?,/,/
SMILES,Sm TGR inh,HCV inh,FMDV antiviral,VACV Venus inh,Vaccinia mCherry,HCMV antiviral,HCV inh confirm,HCV cytotox
CCn1nc(C)c(CNC(=O)c2ccc(OC3CCN(Cc4ccccn4)CC3)cc2)c1C,0%,1µM*,?,-16%,-3%,-91*,0.56µM*,1.1µM*
Clc1ccc2c(c1)C(OC1CN3CCC1CC3)c1ccccc1CS2 (stereo not drawn),0%,10µM*,?,?,?,-35,16µM*,?
CCOc1ccccc1NC(=O)C(CC(C)C)NC(=O)C1CCCCC1 (stereo not drawn),5%,8%,35%,/,/,58,/,/
CCCOc1ccc(/C=N/Nc2cccc([N+](=O)[O-])c2)c(O)c1,-10%,?,6%,?,?,?,28µM*,-30%
CC(C)n1c(NCCc2ccccc2)nc2c1c(=O)n(C)c(=O)n2C,-14%,?,16µM*,-29%,-17%,-87*,7.9µM*,?
COc1ccc(C(=O)CSc2nc(-c3ccccn3)nc(C)c2Cl)cc1,-8%,4.5µM*,?,?,?,?,22µM*,4.4µM*
CN(C(=O)C1CCN(S(=O)(=O)c2cccs2)CC1)c1ccccc1,5%,-4%,1%,-6%,-4%,31,/,/
COCC(C)n1c(SCC(=O)N2CCc3ccccc3C2)nc2ccccc2c1=O (stereo not drawn),-12%,?,0%,-18%,?,-25,20µM*,-3%
COC(=O)c1cccc(OCCCN2CCC(C(O)(c3ccccc3)c3ccccc3)CC2)c1,/,/,-20%,?,?,0,/,/
CC[C@@]1(C(=O)OC)N[C@H](CN(C)C(=O)Nc2ccc(F)cc2)[C@@H]2C(=O)N(C)C(=O)[C@@H]21,/,-10%,-1%,0%,i,4,/,/
COC(=O)c1nn2c(C(F)(F)F)cc(-c3ccc(Br)o3)nc2c1Br,45µM*,5.6µM*,-27%,/,/,36,?,-19%
COC(=O)C1=C(c2ccc(-c3ccccc3)c(F)c2)C[C@@H]2CC[C@H]1N2C(=O)N1CCOCC1,-4%,3.5µM*,?,-30%,-29%,-30,7.9µM*,7µM*
Cc1ccc(S(=O)(=O)NCc2ccncc2)cc1,-1%,2.8µM*,2%,?,-24%,?,2.2µM*,8.9µM*
CN(C)c1ccc(/C=C2\Oc3ccc(C#Cc4cccc(N)c4)cc3C2=O)cc1,/,?,24%,11%,?,/,8.9µM*,39%
